Experimental data reported in PubChem BioAssay (NCI).
The panel holds about 79,000 compounds, 15% with a hit somewhere; the sample as a whole holds those more often. No stated cut-off is given here; in the data, active means growth inhibition above about 70%; inactive means the rest. Where a SMILES comes first, the peptide text is derived from it. The star is where a group is joined. Cbz = O=C(OCc1ccccc1)*

Legend:
[1] = NCI Yeast Anticancer Drug Screen. Data for the rad50 strain (AID 155);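 further: 0% = growth of vehicle-only cultures of the same strain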; conditions: S. cerevisiae rad50 strain growth inhibition, active compounds read high; at 50.0 µM unless noted
How it was run: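 Yeast carrying a defined DNA repair defect were exposed to test compounds, and growth was compared with vehicle-treated controls to give percent inhibition.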

[2] = NCI Yeast Anticancer Drug Screen. Data for the mec2-1 strain (AID 157); conditions: S. cerevisiae mec2-1 strain, active compounds read high; at 50.0 µM unless noted
How it was run: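 Using mec2-1 yeast: add compound, measure growth, express inhibition versus vehicle-treated cultures.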

[3] = NCI Yeast Anticancer Drug Screen. Data for the sgs1 mgt1 strain (AID 161);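 further: 0% = growth of cultures given vehicle only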; conditions: S. cerevisiae sgs1 mgt1 strain, active compounds read high; at 50.0 µM unless noted
How it was run: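 Growth of a repair-deficient yeast mutant was monitored after compound treatment and expressed as inhibition relative to vehicle-treated cultures.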

[4] = NCI Yeast Anticancer Drug Screen. Data for the cln2 rad14 strain (AID 165);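 further: 0% = growth equal to vehicle treated cultures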; conditions: S. cerevisiae cln2 rad14 strain, active compounds read high; at 50.0 µM unless noted
How it was run: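 Yeast strain cln2 rad14, bearing defects in cell cycle control and DNA repair, serves as the test system; values reflect growth inhibition compared with vehicle.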

[5] = NCI Yeast Anticancer Drug Screen. Data for the bub3 strain (AID 167); conditions: S. cerevisiae bub3 mutant strain, active compounds read high; at 50.0 µM unless noted
How it was run: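 Compounds were applied to a genetically altered yeast strain carrying a cell-cycle control defect. Growth inhibition was scored against vehicle-treated controls.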

[6] = NCI Yeast Anticancer Drug Screen. Data for the mlh1 rad18 strain (AID 175); conditions: S. cerevisiae mlh1 rad18 strain growth inhibition, active compounds read high; at 50.0 µM unless noted
How it was run: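 Steps: expose repair-defective yeast to compound; measure growth; express inhibition against vehicle-treated controls.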

Measured: growth inhibition

CC(C)OC(=S)SC1CCCCC1=O (stereo not given)
inactive: [1] -0.45% | [2] -8.1% | [3] -4.35% | [4] -66.2% | [5] -6.2% | [6] -8.25%

CN(Cc1ccccc1)c1cc(=O)n(C)c(=O)[nH]1
inactive: [1] 7.3% | [2] 15.8% | [3] 35.8% | [4] 14% | [5] 25.6% | [6] -6.8%

COC(=O)C(=O)c1c(C(=O)OC)nc2nnc(N)n2c1-c1cccc([N+](=O)[O-])c1
inactive: [1] 23.6% | [2] -4.35% | [3] 3.1% | [4] 17.3% | [5] 12.4% | [6] 18%

CN1C2=NCCN2C(=O)c2cc(Cl)ccc21
inactive: [1] 1.05% | [2] -21.9% | [3] 15.6% | [4] 8.65% | [5] 13.7% | [6] 9.9%

COC1C(OC(=O)c2ccc(C)[nH]2)C(O)C(Oc2ccc3c(O)c(NC(=O)c4c[nH]c(C(=O)Nc5c(O)c6ccc(OC7OC(C)(C)C(OC)C(OC(=O)c8ccc(C)[nH]8)C7O)c(C)c6oc5=O)c4C)c(=O)oc3c2C)OC1(C)C (stereo not given)
inactive: [1] 17% | [2] 8.45% | [3] 15.2% | [4] 24.7% | [5] 11.4% | [6] 26.6%

CC1=NN2C(c3ccc([N+](=O)[O-])cc3)=CSC2=NC(C)(C)C1
inactive: [1] 20.6% | [2] -5.6% | [3] 5.7% | [4] -5% | [5] -4.95% | [6] -11.6%

O=C(O)Cc1cc2c(cc1I)OCO2
inactive: [1] -1.2% | [2] 22.9% | [3] 2.15% | [4] -18.9% | [5] -11.2% | [6] -0.55%

Oc1cc(O)c2c(c1)OC(c1ccc(O)c(O)c1)C(O)C2O (stereo not given)
inactive: [1] 20.2% | [2] 6.6% | [3] 14.3% | [4] -3.55% | [5] 21.2% | [6] 30.9%

Cc1[nH]c2c(C)ccc(C)c2c(=O)c1Br
inactive: [1] -1.65% | [2] 10% | [3] -1% | [4] -16.7% | [5] -1.7% | [6] 3.2%

COc1ccc(C2CC(=O)N(c3ncccn3)C(=O)C2)cc1
inactive: [1] 14.5% | [2] 8.4% | [3] 10% | [4] -13.7% | [5] -12.3% | [6] 5.25%

O=C1OC(=O)C2C(Cl)C(Cl)C12 (stereo not given)
inactive: [1] -5.1% | [2] -7.2% | [3] 2.7% | [4] -37.6% | [5] -15.8% | [6] 3.4%

CC1CC(C)(O)C2C3(C)CCCC2(COC3=O)C12CCC1(CCOC1=O)O2 (stereo not given)
inactive: [1] 0.9% | [2] -23.5% | [3] 25.3% | [4] 3.8% | [5] -0.6% | [6] 2.9%

CCCCC1(CC)COC(=O)N(C)C1 (stereo not given)
inactive: [1] 10.8% | [2] 4.95% | [3] 0.65% | [4] -7.6% | [5] 18% | [6] 3%

O=S(=O)(N/N=C/c1cccc(Cl)c1Cl)c1ccccc1
inactive: [1] 9.3% | [2] 3% | [3] 4.4% | [4] -37.6% | [5] 3.5% | [6] 21.5%

O=S1(=O)CCC(c2ccccc2)C1 (stereo not given)
inactive: [1] 2.3% | [2] -10.7% | [3] -13.8% | [4] 0.45% | [5] -12.3% | [6] -7.15%

N#CC1(c2ccccc2)CCC1
inactive: [1] 4.85% | [2] -24.9% | [3] 7.5% | [4] 16.6% | [5] 6.4% | [6] 5.1%

COC1OC2COc3ccccc3OC2C2C1N2C(N)=O (stereo not given)
inactive: [1] 7.4% | [2] 0.7% | [3] 4.5% | [4] -6.65% | [5] -2.85% | [6] 3.8%

OCCNc1cccc2ccccc12
inactive: [1] 31.6% | [2] -4.15% | [3] 35.2% | [4] 18.9% | [5] 8.8% | [6] 37.4%

COc1ccc(C(=O)/C=C/c2ccc(OCC#N)cc2)cc1OC
inactive: [1] -39.5% | [2] -61.4% | [3] -38.5% | [4] -30.2% | [5] -33% | [6] -54.1%

O=C1CSC(c2ccccc2Cl)N1N1C(=O)CSC1c1ccccc1Cl (stereo not given)
inactive: [1] 32.4% | [2] 19.2% | [3] 28.1% | [4] 27.5% | [5] 24.3% | [6] 28.1%

Cc1ccc(S(=O)(=O)Oc2ccc3oc4cccc(NCCN(C)C)c4c(=O)c3c2)cc1
inactive: [1] -3.5% | [2] -13.7% | [3] -21.4% | [4] 5% | [5] -6.4% | [6] 3.1%

Cc1cc(C)c2c(c1)sc1n[nH]c(=S)n12
inactive: [1] 14.1% | [2] 6.7% | [3] 9.05% | [4] -11.4% | [5] -10.8% | [6] 3.95%

O=C(NC(=O)c1ccccc1)Oc1cccc2ccccc12
inactive: [1] 18.3% | [2] -0.1% | [3] 20.1% | [4] 7.85% | [5] 10.7% | [6] 22.8%

Clc1ccccc1/C=N\N=C\c1ccco1
inactive: [1] 8.3% | [2] -14.1% | [3] -9.05% | [4] -40.4% | [5] -11.1% | [6] 14.4%

O=C(NO)Nc1ccccc1Cl
inactive: [1] 6.45% | [2] 9.45% | [3] 10.5% | [4] -1.65% | [5] -4.25% | [6] 8.9%

Nc1nc(CCCCc2ccc(NC(=O)CBr)cc2)c(CCCCc2ccccc2)c(=O)[nH]1
inactive: [1] 27.6% | [2] 11.3% | [3] 34.7% | [4] 24.8% | [5] -3.1% | [6] 11.4%

CCOC(=O)CCC(NC(=O)C(Cc1ccccc1)NC(=O)OCc1ccccc1)C(=O)OCC (stereo not drawn) (Cbz-Phe-Glu(OEt)-OEt; configuration not given here)
inactive: [1] 3.9% | [2] -2.9% | [3] -0.2% | [4] -6.25% | [5] -7.85% | [6] -59.4%

CC(C)C(=O)NCC[C@@H](CNC(=O)OC(C)(C)C)NC(=O)OC(C)(C)C
inactive: [1] 20.1% | [2] -3.1% | [3] 38.6% | [4] -3.85% | [5] 28.7% | [6] 34.5%

CC1=NN(C(=O)c2ccc(Cl)cc2)C(=O)/C1=C/c1cccc([N+](=O)[O-])c1
inactive: [1] -16.7% | [2] -26.2% | [3] -44.9% | [4] -10.6% | [5] -15.9% | [6] -28.4%

CC1(C)OCC2OC3(c4nc(C#N)c(N)o4)OC(C)(C)OC3C2O1 (stereo not given)
inactive: [1] -18.8% | [2] -7.05% | [3] -48% | [4] -1.7% | [5] -39.2% | [6] -75%

Nc1c(C(=O)O)ccc(O)c1O
inactive: [1] 28.9% | [2] 20.5% | [3] 32.2% | [4] 7.95% | [5] 0.95% | [6] 9.8%

O=C(CCC(=O)c1ccccc1)NCc1ccccc1
inactive: [1] 11.2% | [2] -6.2% | [3] 4.4% | [4] 5.55% | [5] 6.5% | [6] 2.1%

CCNc1cc(Cl)c(C(=O)O)cc1[N+](=O)[O-]
inactive: [1] -8.8% | [2] 20.9% | [3] 15.3% | [4] -22.7% | [5] -8.75% | [6] -8.65%

CCCCCCCNC(=O)C(C)Br (stereo not given)
inactive: [1] 17.6% | [2] 26.6% | [3] 16.6% | [4] -41.9% | [5] 19.7% | [6] 22.1%

CCC1CC(C)=CCN1S(=O)(=O)c1ccc(C)cc1 (stereo not given)
inactive: [1] -12.6% | [2] -2.3% | [3] 4.4% | [4] 18.6% | [5] 12.2% | [6] 2.35%

Cc1ccc(O)c(Cl)c1C
inactive: [1] 6.4% | [2] -28.1% | [3] -6.7% | [4] 7.4% | [5] -26.3% | [6] 5.1%

O=C(O)c1c(-c2nccc3ccccc23)[nH]c(-c2ccccc2)c1S(=O)(=O)O
inactive: [1] -23.1% | [2] 5.7% | [3] -18.9% | [4] -35.3% | [5] -24.4% | [6] 21.6%

CCc1cccc(CC)c1NC(=S)N/C=C(\C#N)S(=O)(=O)c1ccc(C)cc1
inactive: [1] -4.8% | [2] -10.6% | [3] 17.4% | [4] -15.4% | [5] -5.5% | [6] -20.5%

Cc1ccc([N+](=O)[O-])cc1NC(=O)Oc1ccc(Cl)cc1Cl
inactive: [1] -5% | [2] 8.55% | [3] -10.9% | [4] 1% | [5] 2.5% | [6] -13.3%

COC(=O)C(CC(C)C)NC(=O)C(CC(N)=O)NC(=O)C(NC(=O)OCc1ccccc1)C(C)C (stereo not drawn) (Cbz-Val-Asn-Leu-OMe; configuration not given here)
inactive: [1] 38.1% | [2] 24.5% | [3] 8.9% | [4] 14.7% | [5] 9.3% | [6] 36.5%
